For 31 sequences, binding signal results are on record in PMC12820563, “FoxP3 forms a head-to-head dimer in vivo and stabilizes its multimerization on adjacent microsatellites”.

Over roughly 16,000 sequences, “rpm ratio (pull-down/input)” has its median near 0.5; the highest 2% begin near 5.5. Only a selection was taken, and the highest values are over-represented in it overall.

The test has as its target T1, MBP-FoxP3dN (Mus musculus, UniProt Q99JB6 188-423).
T1 sequence: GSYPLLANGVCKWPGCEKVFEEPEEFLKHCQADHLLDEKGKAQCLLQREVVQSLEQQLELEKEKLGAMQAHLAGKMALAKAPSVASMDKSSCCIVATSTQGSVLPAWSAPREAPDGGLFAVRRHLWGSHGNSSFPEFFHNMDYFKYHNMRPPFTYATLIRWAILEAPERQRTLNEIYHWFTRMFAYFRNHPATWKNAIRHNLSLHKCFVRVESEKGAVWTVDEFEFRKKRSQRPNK
Kind of test: PD-seq (MBP pull-down with sequencing); 20 mM Tris-HCl pH 7.5, 100 mM NaCl, 1.5 mM MgCl2, 0.4 uM protein, 0.1 uM dsDNA library, 30 min, room temperature, amylose pull-down; high values mean tight binding. The conditions noted are these: protein: recombinant; tags: His6-MBP; chain copies: 2; dsDNA, one strand shown. A digest of the protocol:
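In Tris pH 7.5 buffer with NaCl and MgCl2, 0.4 µM His6-MBP-tagged mouse FoxP3 or FoxP1 fragment lacking the N-terminus, from E. coli, met 0.1 µM Klenow-filled double-stranded degenerate DNA library for 30 min at room temperature. Three washes on amylose resin followed capture of the complexes, then proteinase K release of DNA, PCR barcoding and Illumina sequencing. Binding is taken as pooled-replicate reads-per-million enrichment of pull-down relative to input.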
Turning to “GATGATTGTTCTCCCAGCTGATGAATTGTGGTACTCGAGTAAACAAATTTTCCTAATCTTTCTGTTCAAGCGCCATCTAC”, the binding signal is 1.06 RPM ratio (pull-down/input).

In the case of “GATGATTGTTCTCCCAGCTGATGAATTATGTTAGTCGAGTAAACAAATTTTCCTAATCTTTCTGTTCAAGCGCCATCTAC”, the binding signal is 5.81 RPM ratio (pull-down/input).

Consider “GATGATTGTTCTCCCAGCTGATGAATTACGCCATTCGAGTAAACAAATTTTCCTAATCTTTCTGTTCAAGCGCCATCTAC”, for which the binding signal is 5.04 RPM ratio (pull-down/input).

For “GATGATTGTTCTCCCAGCTGATGAATTCGTCGTATCGAGTAAACAAATTTTCCTAATCTTTCTGTTCAAGCGCCATCTAC”, the binding signal was 1.17 RPM ratio (pull-down/input).

In the case of “GATGATTGTTCTCCCAGCTGATGAATTTTGTTGTTCGAGTAAACAAATTTTCCTAATCTTTCTGTTCAAGCGCCATCTAC”, the binding signal is 8.13 RPM ratio (pull-down/input).

With “GATGATTGTTCTCCCAGCTGATGAATTGCGTCATTCGAGTAAACAAATTTTCCTAATCTTTCTGTTCAAGCGCCATCTAC”, the binding signal was 2.09 RPM ratio (pull-down/input).

Take “GATGATTGTTCTCCCAGCTGATGAATTTTGTCATTCGAGTAAACAAATTTTCCTAATCTTTCTGTTCAAGCGCCATCTAC”: the binding signal is 4.89 RPM ratio (pull-down/input).

For the sequence “GATGATTGTTCTCCCAGCTGATGAATTCTACGCATCGAGTAAACAAATTTTCCTAATCTTTCTGTTCAAGCGCCATCTAC”, the binding signal is 0.854 RPM ratio (pull-down/input).

Take “GATGATTGTTCTCCCAGCTGATGAATTTATGGAGTCGAGTAAACAAATTTTCCTAATCTTTCTGTTCAAGCGCCATCTAC”: the binding signal is 0.454 RPM ratio (pull-down/input).

“GATGATTGTTCTCCCAGCTGATGAATTTTGTTGGTCGAGTAAACAAATTTTCCTAATCTTTCTGTTCAAGCGCCATCTAC”: the binding signal was 7.07 RPM ratio (pull-down/input).

In the case of “GATGATTGTTCTCCCAGCTGATGAATTGTAACCGTCGAGTAAACAAATTTTCCTAATCTTTCTGTTCAAGCGCCATCTAC”, the binding signal was 0.518 RPM ratio (pull-down/input).

As for “GATGATTGTTCTCCCAGCTGATGAATTATCATCGTCGAGTAAACAAATTTTCCTAATCTTTCTGTTCAAGCGCCATCTAC”, the binding signal was 0.418 RPM ratio (pull-down/input).

As to “GATGATTGTTCTCCCAGCTGATGAATTAGTTTTCTCGAGTAAACAAATTTTCCTAATCTTTCTGTTCAAGCGCCATCTAC”, the binding signal was 4.62 RPM ratio (pull-down/input).

As to “GATGATTGTTCTCCCAGCTGATGAATTTCTGTATTCGAGTAAACAAATTTTCCTAATCTTTCTGTTCAAGCGCCATCTAC”, the binding signal was 1.38 RPM ratio (pull-down/input).

Regarding “GATGATTGTTCTCCCAGCTGATGAATTATGCAAATCGAGTAAACAAATTTTCCTAATCTTTCTGTTCAAGCGCCATCTAC”, the binding signal is 1.16 RPM ratio (pull-down/input).

In the case of “GATGATTGTTCTCCCAGCTGATGAATTGCGCATGTCGAGTAAACAAATTTTCCTAATCTTTCTGTTCAAGCGCCATCTAC”, the binding signal was 6.5 RPM ratio (pull-down/input).

For “GATGATTGTTCTCCCAGCTGATGAATTGCTTGTGTCGAGTAAACAAATTTTCCTAATCTTTCTGTTCAAGCGCCATCTAC”, the binding signal is 2.01 RPM ratio (pull-down/input).

For the sequence “GATGATTGTTCTCCCAGCTGATGAATTATGGAAATCGAGTAAACAAATTTTCCTAATCTTTCTGTTCAAGCGCCATCTAC”, the binding signal was 0.4 RPM ratio (pull-down/input).

Take “GATGATTGTTCTCCCAGCTGATGAATTCCTCGCATCGAGTAAACAAATTTTCCTAATCTTTCTGTTCAAGCGCCATCTAC”: the binding signal was 0.768 RPM ratio (pull-down/input).

As for “GATGATTGTTCTCCCAGCTGATGAATTGTTGTTATCGAGTAAACAAATTTTCCTAATCTTTCTGTTCAAGCGCCATCTAC”, the binding signal was 6.7 RPM ratio (pull-down/input).

For the sequence “GATGATTGTTCTCCCAGCTGATGAATTCTGCTGTTCGAGTAAACAAATTTTCCTAATCTTTCTGTTCAAGCGCCATCTAC”, the binding signal was 3.41 RPM ratio (pull-down/input).

On to “GATGATTGTTCTCCCAGCTGATGAATTCCATTCGTCGAGTAAACAAATTTTCCTAATCTTTCTGTTCAAGCGCCATCTAC”, for which the binding signal is 0.494 RPM ratio (pull-down/input).

As to “GATGATTGTTCTCCCAGCTGATGAATTGCTTAAATCGAGTAAACAAATTTTCCTAATCTTTCTGTTCAAGCGCCATCTAC”, the binding signal was 0.457 RPM ratio (pull-down/input).

“GATGATTGTTCTCCCAGCTGATGAATTCATGCATTCGAGTAAACAAATTTTCCTAATCTTTCTGTTCAAGCGCCATCTAC”: the binding signal was 5.77 RPM ratio (pull-down/input).

On to “GATGATTGTTCTCCCAGCTGATGAATTAGTCTTATCGAGTAAACAAATTTTCCTAATCTTTCTGTTCAAGCGCCATCTAC”, for which the binding signal is 0.725 RPM ratio (pull-down/input).

Turning to “GATGATTGTTCTCCCAGCTGATGAATTTTCCCACTCGAGTAAACAAATTTTCCTAATCTTTCTGTTCAAGCGCCATCTAC”, the binding signal was 0.213 RPM ratio (pull-down/input).

Consider “GATGATTGTTCTCCCAGCTGATGAATTTTTAGCATCGAGTAAACAAATTTTCCTAATCTTTCTGTTCAAGCGCCATCTAC”, for which the binding signal is 0.918 RPM ratio (pull-down/input).

Take “GATGATTGTTCTCCCAGCTGATGAATTCCACCTATCGAGTAAACAAATTTTCCTAATCTTTCTGTTCAAGCGCCATCTAC”: the binding signal is 0.432 RPM ratio (pull-down/input).

As to “GATGATTGTTCTCCCAGCTGATGAATTCTTTGGCTCGAGTAAACAAATTTTCCTAATCTTTCTGTTCAAGCGCCATCTAC”, the binding signal is 0.217 RPM ratio (pull-down/input).

On to “GATGATTGTTCTCCCAGCTGATGAATTCGTTTTTTCGAGTAAACAAATTTTCCTAATCTTTCTGTTCAAGCGCCATCTAC”, for which the binding signal is 2.58 RPM ratio (pull-down/input).

In the case of “GATGATTGTTCTCCCAGCTGATGAATTCTTGCATTCGAGTAAACAAATTTTCCTAATCTTTCTGTTCAAGCGCCATCTAC”, the binding signal was 6.02 RPM ratio (pull-down/input).
